Screening data deposited in PubChem BioAssay by National Center for Advancing Translational Sciences (NCATS).
An excerpt weighted towards active compounds, which were near 5.8% of everything screened.
12-LOX inh = blocks human arachidonate 12S-lipoxygenase | purified 12hLO, xylenol orange hydroperoxide absorbance | P18054 | 1.1% of 580,000 active | Potency, µM (top dose mostly 108 µM), inactives show top-dose activity change, negative = inhibition, hits mostly inhibitors | AID 1671190; further: on the % scale 0 is the no-effect control and ±100 the full control effect
Target sequence (P18054 whole entry, looked up): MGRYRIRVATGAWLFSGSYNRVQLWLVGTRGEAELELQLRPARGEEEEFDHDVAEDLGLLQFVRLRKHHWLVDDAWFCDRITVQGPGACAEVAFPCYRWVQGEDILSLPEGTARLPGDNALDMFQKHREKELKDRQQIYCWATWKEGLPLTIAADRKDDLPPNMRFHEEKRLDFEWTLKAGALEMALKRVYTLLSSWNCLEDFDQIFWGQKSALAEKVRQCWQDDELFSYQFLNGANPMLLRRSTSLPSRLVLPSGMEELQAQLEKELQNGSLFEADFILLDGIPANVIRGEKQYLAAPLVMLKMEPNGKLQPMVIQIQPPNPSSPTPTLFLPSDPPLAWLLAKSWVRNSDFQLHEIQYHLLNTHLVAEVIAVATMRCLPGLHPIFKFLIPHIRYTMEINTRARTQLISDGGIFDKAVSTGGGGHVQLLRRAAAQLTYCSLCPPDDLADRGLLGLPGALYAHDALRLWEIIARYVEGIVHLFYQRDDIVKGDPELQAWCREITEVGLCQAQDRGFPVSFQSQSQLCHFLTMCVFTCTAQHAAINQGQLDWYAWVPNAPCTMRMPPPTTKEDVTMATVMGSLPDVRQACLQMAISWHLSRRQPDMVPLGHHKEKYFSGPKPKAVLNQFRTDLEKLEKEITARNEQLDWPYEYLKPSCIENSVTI
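Hydroperoxide product was detected by ferrous iron/xylenol orange as the 573 to 405 nm absorbance ratio. Arachidonic acid at 40 uM (final) was turned over for 30 min at room temperature by 150 nM human 12hLO, pH 7.0 Hepes buffer, after 15 min compound preincubation.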
KB-3-1 tox = KB-3-1 parental cell cytotoxicity; KB-3-1 viability, CellTiter-Glo ATP luminescence, 72 h; Potency, µM (titrated, usually from 46.1 µM), most hits filed as cytotoxic; 1.4% of 400,000 active; further: on the % scale 0 is the no-effect control and ±100 the full control effect; nearly all actives have a fitted effect of over 60% in size
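Luminescent ATP read-out (CellTiter-Glo) measures survival of drug-naive KB-3-1 cells after 72 h compound exposure at 37 °C. Titration series was screened from lowest to highest concentration, with DMSO vehicle plates as background controls.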
PINK1 expr mod = changes PINK1 expression; PINK1 immunofluorescence, high-content cytometry, 24 h; Potency, µM (highest dose often 76.6 µM), for inactives: top-dose activation (PINK1 increase), hits mostly activators; 0.2% of 410,000 active; active means well fitted activation curve with a large enough effect; inconclusive means small, poorly fitted or top-dose-only effect; cell line not stated here; further: % of control where 0% means no effect; nearly all actives have a fitted effect of over 65% in size
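Cells are seeded, rested 12 hours, then given compound at five concentrations or DMSO for 24 hours. After fixation, blocking and antibody staining, PINK1 amount and mitochondrial localization are scored; CCCP serves as control.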
MCF10A rerep = DNA re-replication induction in MCF 10a cells. MCF 10A DNA re-replication, Hoechst nuclear intensity, 48 h. Potency, µM (highest dose often 46.1 µM), for inactives: at the highest dose activity, positive = re-replication, actives largely listed as activators. 2.9% of 350,000 active; further: % of control where 0% means no effect; nearly all actives have a fitted effect of over 50% in size
KB-V1 cytotox = kills drug-selected multidrug resistant KB-V1 cells. KB-V1 MDR cells viability, CellTiter-Glo, 72 h. Potency, µM (titrated, usually from 46.1 µM), most hits filed as cytotoxic. AID 1347076. 3.4% of 400,000 active; further: on the % scale 0 is the no-effect control and ±100 the full control effect; nearly all actives have a fitted effect of over 60% in size
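Following 72 h at 37 degrees C with compound, KB-V1 cell viability was read by CellTiter-Glo luminescence, medium being phenol-red-free DMEM plus 10% FBS; concentration-response parameters came from normalized, curve-fitted qHTS data.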
SW480 rereplic = induces DNA re-replication in SW480 colon adenocarcinoma cells; SW480 DNA re-replication, Hoechst DNA content imaging, 48 h; Potency, µM (doses to about 46.1 µM), for inactives: at the top dose re-replication activation, actives largely listed as activators; 1.8% of 340,000 active; AID 624297; further: % of control where 0% means no effect; nearly all actives have a fitted effect of over 55% in size
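Compounds, transferred as 23 nL by pin tool, were incubated with cells for 48 hr; DNA content per nucleus was then quantified by Hoechst staining and fluorescence plate imaging.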
* hit, by the source's call; i = inactive; ? = inconclusive; . = no result given; [ ] = another dose, or the depositor's remark. Unless noted, the call rests on the fitted dose curve; in most records, active means well fitted curve in the direction sought with a large enough effect; inconclusive means small, poorly fitted or top-dose-only effect, or another doubt; inactive means no such curve, though single readings can be large; an effect the other way counts as inactive or inconclusive. Potency means the concentration at half of the fitted maximal effect.

SMILES	12-LOX inh	KB-3-1 tox	PINK1 expr mod	MCF10A rerep	KB-V1 cytotox	SW480 rereplic
CCc1nnc(NC(=O)C2CCN(c3cnccn3)CC2)s1	0.0%	i	3.5%[38.3 µM]	1.7%	i	-24.3%
CCC1(N2CCN(S(=O)(=O)c3ccc4c(c3)CCCC4)CC2)CCN(C(=O)NC)C1 (stereo unspecified)	31.6µM*	.	.	.	.	.
CCOC(=O)C1=C(C)NC2=C(C(=O)C(C(=O)OCC)C(c3ccco3)C2)C1c1ccccc1C (stereo unspecified)	.	i	3.8%	.	i	.
CCCCCc1c(-c2cccc(F)c2)ncn1CCc1ccccc1OC	-71.0%	?	-0.3%	.	8.2µM*	.
C/C(CC(=O)Nc1ccc(OCc2ccccc2)cc1)=N\NC(=O)C(=O)Nc1ccc(C)c(Cl)c1	15.0%	?	-1.9%	10.3µM*	i	21.2%
CN1c2ccccc2N(C)C1(C)c1cccc2ccccc12	35.5µM*	?	?	?	i	?
CCOc1ccccc1NC(=O)CSc1nc2ccccc2nc1N1CCOCC1	-2.9%	?	2.7%	7.2%	i	0.0%
O=C(CN1C(=O)/C(=C/c2ccccc2)SC1=S)N1CCN(CCc2ccccn2)CC1	-4.6%	i	2.9%	5.8µM*	i	?
CS(=O)(=O)N(CC(=O)N1CCCCCC1)c1ccccc1	-19.1%	i	1.0%	11.6%	i	0.3%
CCCCN(CCCC)C(=O)c1cc(Cl)ccc1[N+](=O)[O-]	-1.6%	i	-1.0%	12.7%	23.1µM*	?
COc1ccc(C(=O)Nc2ccc(S(=O)(=O)N(Cc3ccccc3)c3ccccc3)cc2)cc1	-25.1%	i	2.0%	.	2.31µM*	.
O=C(Nc1nc(-c2nc3ccccc3s2)cs1)c1ccc(S(=O)(=O)N2CCOCC2)cc1	10.1%	?	1.2%[38.3 µM]	22.4%	4.61µM*	2.3%
CCC(=O)Nc1ccc(SC2CCCC2)cc1	-0.3%	.	.	.	.	.
CC(=O)c1c(C)oc2c1C(=O)c1ccccc1C2=O	-9.3%	?	0.8%	22.1%	6.51µM*	7.31µM*
COc1ccc(C=O)c(OCc2cn(CC(=O)c3ccc(O)cc3)nn2)c1	1.26µM*	i	2.2%	?	i	-1.9%
CCOc1cc(/C=N/NC(=O)c2cccc([N+](=O)[O-])c2)ccc1OS(=O)(=O)c1ccccc1	-14.2%	?	3.7%	18.9%	13µM*	14.7%
Clc1ccc(CNc2nc(CN3CCOCC3)nc3scc(-c4ccccc4)c23)cc1	16.8%	?	-1.3%	13µM*	20.6µM*	-11.4%
CN1CCN(c2ccccc2NC(=O)COc2ccc(Br)cc2)CC1	0.0%	i	-4.8%[38.3 µM]	?	20.6µM*	-10.6%
c1ccc2c(c1)CCN(c1ncnc3nc[nH]c13)C2	-20.0%	?	-0.1%	0.9%	i	0.4%
CCCCOc1ccc(C(=O)C(CN2CCOCC2)c2ccccc2)cc1 (stereo unspecified)	?	?	-1.7%	?	?	14.6µM*
O=C(CCc1nc(-c2ccc(Cl)cc2)no1)NC1CCCC1	0.0%	i	-0.4%	1.1%	i	-5.3%
COc1cc(/C=C2\S/C(=N/S(=O)(=O)c3ccc(C)cc3)NC2=O)c([N+](=O)[O-])cc1OC	?	i	.	-0.4%	i	-12.5%
COc1ccccc1NS(=O)(=O)c1cc(NC(=O)c2sccc2C)ccc1N1CCOCC1	0.0%	i	0.4%	8.1%	i	11.2%
Cn1nnnc1Sc1ncnc2scc(-c3ccccc3C(F)(F)F)c12	?	16.4µM*	0.2%	79.4%	?	?
CC(C)(C)c1nc(NCCN2CCOCC2)c2nnn(Cc3ccccc3Cl)c2n1	-6.0%	?	12.3%[38.3 µM]	?	i	28.0%
SMILES	12-LOX inh	KB-3-1 tox	PINK1 expr mod	MCF10A rerep	KB-V1 cytotox	SW480 rereplic
O=C(NCc1ccccc1Cl)C(=O)Nc1ccccc1	-5.6%	.	.	.	.	.
N#CCCNC(=O)Cn1c(COc2ccc(Cl)cc2)nc2ccccc21	-7.7%	i	0.0%	?	i	5.2%
O=S(=O)(NCc1ccnc(OCc2ccccc2)c1)N1CCCCC1	6.3%	.	.	.	.	.
c1ccc(Nc2nc(N3CCCCC3)nc(N3CCNCC3)n2)cc1	15.0%	i	8.2%[38.3 µM]	-2.0%	20.6µM*	-3.4%
Cc1sc(N2CC(C(=O)OCC(=O)c3ccc(Br)cc3)CC2=O)nc1-c1ccccc1 (stereo unspecified)	-8.0%	.	.	.	.	.
Cc1ccc(NS(=O)(=O)c2cc([N+](=O)[O-])ccc2NNC(=S)Nc2cccc(Cl)c2)c(C)c1	.	i	?	-3.5%	?	.
Clc1cccc(CNc2nnnn2-c2ccccc2)c1	0.0%	?	2.0%	?	23.1µM*	-3.0%
CC(C)(C)C(=O)Nc1ccc(Sc2ccc([N+](=O)[O-])cc2)cc1	-13.9%	i	?	?	20.6µM*	22.9%
COc1ccc(CN2CCN(C/C=C/c3ccccc3)CC2)c(OC)c1OC	0.562µM*	.	.	.	.	.
O=C(Nc1ccc2c(c1)OCCO2)c1cc2sccc2n1Cc1ccccc1	0.0%	i	0.3%	5.7%	?	2.1%
CCN(Cc1ccccc1)Cc1c(O)ccc2c(=O)c(-c3ccc(Cl)cc3)coc12	?	.	0.6%	.	.	.
CCCNc1c(NC(=O)c2c(F)cccc2F)c(=O)oc2ccccc12	-5.3%	.	.	.	.	.
COC(=O)c1sc(S(=O)(=O)N2CCN(c3ccccc3)CC2)c(C(=O)OC)c1C	-27.3%	i	9.6%[38.3 µM]	12.3%	8.2µM*	-4.8%
COc1cccc(Cn2c(NCc3cccnc3)nc3c2c(=O)n(C)c(=O)n3C)c1	-7.4%	3.66µM*	-3.2%	1.6%	i	-2.4%
CN1CCN(C(c2ccc(C(F)(F)F)cc2)c2ccc3cccnc3c2O)CC1 (stereo unspecified)	17.8µM*	i	3.2%	?	i	?
O=S(=O)(c1ccccc1)N1CCN(Cc2coc(-c3cccs3)n2)CC1	-1.9%	.	.	.	.	.
COc1ccc(CNc2ccc([N+](=O)[O-])cc2C)cc1	-16.7%	i	0.1%	5.3%	?	-9.5%
COc1cccc(NC(=O)N2CCN(c3nc(-c4cccc(OC)c4)cs3)CC2)c1	0.7%	?	2.9%	15.6%	16.4µM*	?
Cc1ccc(-n2cc(CNCCCn3ccnc3C)c(-c3ccc(F)cc3)n2)cc1	-9.4%	?	-1.0%	?	20.6µM*	?
CCCCOc1ccccc1C1CC(=O)Nc2cc(C)c(C)cc21 (stereo unspecified)	4.5%	?	1.2%	.	?	.
CC1CCN(C(=O)C2CCN(c3nc4ccccc4nc3OC(C)C)CC2)CC1	-9.4%	.	.	.	.	.
